32 compounds from PubChem BioAssay (EPA / NIEHS) can be followed below.

Assay [1] addresses sheep Cyclooxygenase-1 (Cox1), PTGS1 (gene 443551) (UniProt P05979). Put plainly: NVS_ENZ_oCOX1: NovaScreen (NVS) Enzymatic Assay for sheep Cyclooxygenase-1 (Cox1) (AID 2283239).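 Note: actives reduce cyclooxygenase activity so potencies are for inhibitors.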 The essentials: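 Tested in duplicate at 25 uM, then in concentration series if active, against seminal vesicle extract from sheep. Enzyme activity was measured colorimetrically at 0.66 hour and normalised to DMSO.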

Assay [2] has as its target guinea pig Opioid, Kappa 1 Receptor (OpiateK), OPRK1 (gene 100135587) (UniProt P41144). The assay can be described thus: NVS_GPCR_gOpiateK: NovaScreen (NVS) G Protein-Coupled Receptor Assay for guinea pig Opioid, Kappa 1 Receptor (OpiateK) (AID 2283252).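 Note: radioligand displacement from kappa opioid receptor in guinea pig cerebellar membranes; active means reduced radioligand binding relative to DMSO.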 The essentials: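 Radioligand competition binding using guinea pig cerebellum membrane fraction; 2 h exposure; filter radiodetection. Single concentration 25 uM (duplicate), follow-up concentration-response for actives.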

Assay [3] addresses Adenosine receptor A1 (Bos taurus) (UniProt P28190). The assay can be described thus: NVS_GPCR_bAdoR_NonSelective: NovaScreen (NVS) G Protein-Coupled Receptor Assay for bovine Adenosine Receptor (AdoR), Non-selective Binding (AID 2283244). The essentials:
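Cell-free binding with membranes from bovine striatum: radioligand displaced by test chemical, read after 1 h by filtration and scintillation. Single-point 25 uM duplicate primary, 50 uM top concentration in follow-up curves, DMSO baseline.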

The test system of assay [4] is bovine Histamine 1 Receptor (H1), gene 281231. Put plainly: NVS_GPCR_bH1: NovaScreen (NVS) G Protein-Coupled Receptor Assay for bovine Histamine 1 Receptor (H1) (AID 2283246). The essentials: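 Hits from a 25 uM duplicate primary screen were retested in concentration series (top 50 uM); binding measured as scintillation-counted displacement of radioligand from bovine cerebellar membranes after 1 h, normalised to DMSO.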

The subject of assay [5] is guinea pig Muscarinic, Peripheral (Mperiperal) Receptor, Non-selective Binding, gene 100379235. The assay can be described thus: NVS_GPCR_gMPeripheral_NonSelective: NovaScreen (NVS) G Protein-Coupled Receptor Assay for guinea pig Muscarinic, Peripheral (Mperiperal) Receptor, Non-selective Binding (AID 2283250). The essentials:
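Screened in duplicate at 25 uM, hits retested in concentration series to 50 uM max, using bladder membrane radioligand displacement from guinea pig. Filtration and scintillation counting 1 h post-dose, fitted relative to DMSO.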

Assay [6] addresses human Adenosine A2a Receptor (AdoRA2a), ADORA2A (gene 135) (UniProt P29274). Put plainly: NVS_GPCR_hAdoRA2a: NovaScreen (NVS) G Protein-Coupled Receptor Assay for human Adenosine A2a Receptor (AdoRA2a) (AID 2283256). A digest of the protocol: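 Compounds screened in duplicate at 25 uM, with actives followed up in concentration series, for displacement of a radioligand from HEK293-derived receptor protein. Bound counts read by filter scintillation at 1.5 hours, DMSO as baseline.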

Assay [7] in a line: NVS_GPCR_bNPY_NonSelective: NovaScreen (NVS) G Protein-Coupled Receptor Assay for bovine Neuropeptide Y (NPY) Receptor, Non-selective Binding (AID 2283245). The essentials:
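Displacement of radioligand from bovine hippocampal membrane receptors, read by filtration and scintillation counting after 1 hour. Concentration-response to a top of 50 uM followed a 25 uM duplicate primary screen. Loss of signal versus DMSO.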

In assay [8] the target is human Serotonin, 5-Hydroxytryptamine Receptor 6 (5HT6), HTR6 (gene 3362) (UniProt P50406). The assay can be described thus: NVS_GPCR_h5HT6: NovaScreen (NVS) G Protein-Coupled Receptor Assay for human Serotonin, 5-Hydroxytryptamine Receptor 6 (5HT6) (AID 2283253). The essentials: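 Filter scintillation counting of radioligand displacement from HEK293-expressed 5HT6, 1 hour post-dose, with loss of signal relative to DMSO. Single 25 uM duplicates first, with concentration series for confirmation.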
Sequence of human Serotonin, 5-Hydroxytryptamine Receptor 6 (5HT6), HTR6 (gene 3362) (P50406 whole entry, looked up): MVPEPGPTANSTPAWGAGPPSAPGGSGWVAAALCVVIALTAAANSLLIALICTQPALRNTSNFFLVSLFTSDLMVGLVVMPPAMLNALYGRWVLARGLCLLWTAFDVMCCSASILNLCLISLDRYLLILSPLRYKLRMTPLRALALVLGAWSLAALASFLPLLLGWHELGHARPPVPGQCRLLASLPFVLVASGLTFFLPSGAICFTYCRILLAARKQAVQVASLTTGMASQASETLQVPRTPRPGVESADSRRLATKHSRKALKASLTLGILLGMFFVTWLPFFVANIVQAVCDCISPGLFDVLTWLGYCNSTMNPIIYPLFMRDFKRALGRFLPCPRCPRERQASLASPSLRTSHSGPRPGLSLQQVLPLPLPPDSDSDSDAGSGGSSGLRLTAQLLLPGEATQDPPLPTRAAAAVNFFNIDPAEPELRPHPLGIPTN

Assay [9] has as its system guinea pig Leukotriene B4 Receptor (LTB4), gene 100379538. The assay can be described thus: NVS_GPCR_gLTB4: NovaScreen (NVS) G Protein-Coupled Receptor Assay for guinea pig Leukotriene B4 Receptor (LTB4) (AID 2283247). A digest of the protocol:
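Membranes from guinea pig spleen incubated 2 h with radioligand and compound; bound counts measured by filtration and scintillation. Screened first at 25 uM in duplicate, then actives titrated to a 50 uM top concentration relative to DMSO.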

Assay [10] addresses human Serotonin, 5-Hydroxytryptamine Receptor 5A (5HT5A), HTR5A (gene 3361) (UniProt P47898). Put plainly: NVS_GPCR_h5HT5A: NovaScreen (NVS) G Protein-Coupled Receptor Assay for human Serotonin, 5-Hydroxytryptamine Receptor 5A (5HT5A) (AID 2283251). The essentials:
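Membranes from HEK293 cells, radioligand binding read by filtration and scintillation after 1 h. Single-concentration duplicate testing at 25 uM, then concentration-response for actives; positive-direction fitting relative to DMSO.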

The target of assay [11] is human Adrenergic, Beta 1 Receptor (Adrb1), ADRB1 (gene 153) (UniProt P08588). The assay can be described thus: NVS_GPCR_hAdrb1: NovaScreen (NVS) G Protein-Coupled Receptor Assay for human Adrenergic, Beta 1 Receptor (Adrb1) (AID 2283258). A digest of the protocol:
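Membranes/protein extracted from human neuroepithelioma cells, radioligand competition binding read by filtration and scintillation 2 h post-dose. Single 25 uM duplicate screen, then concentration-response follow-up; DMSO as negative control.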

Assay [12] deals with human Adrenergic, Alpha 2c Receptor (Adra2C), ADRA2C (gene 152) (UniProt P18825). The assay can be described thus: NVS_GPCR_hAdra2C: NovaScreen (NVS) G Protein-Coupled Receptor Assay for human Adrenergic, Alpha 2c Receptor (Adra2C) (AID 2283259). The essentials: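 Screened first in duplicate at 25 uM, with actives then run as concentration series. Membranes from Sf9 cells were exposed for 1 h, and displacement of radioligand was counted after filtration, using DMSO as baseline.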
Sequence of human Adrenergic, Alpha 2c Receptor (Adra2C), ADRA2C (gene 152) (P18825 whole entry, looked up): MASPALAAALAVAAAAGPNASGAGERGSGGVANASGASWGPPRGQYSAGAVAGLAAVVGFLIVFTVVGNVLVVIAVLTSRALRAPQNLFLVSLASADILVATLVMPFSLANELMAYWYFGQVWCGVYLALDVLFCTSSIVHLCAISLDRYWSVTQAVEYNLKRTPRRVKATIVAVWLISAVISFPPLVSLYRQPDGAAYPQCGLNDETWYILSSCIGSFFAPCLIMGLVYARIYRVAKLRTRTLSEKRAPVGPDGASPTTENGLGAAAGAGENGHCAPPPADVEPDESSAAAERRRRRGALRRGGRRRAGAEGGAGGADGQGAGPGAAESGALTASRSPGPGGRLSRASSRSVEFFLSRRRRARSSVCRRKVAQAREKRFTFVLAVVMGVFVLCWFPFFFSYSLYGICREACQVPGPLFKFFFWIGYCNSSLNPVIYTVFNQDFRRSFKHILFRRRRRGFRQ

Assay [13] addresses human Adrenergic, Alpha 2A Receptor (Adra2A), ADRA2A (gene 150) (UniProt P08913). Put plainly: NVS_GPCR_hAdra2A: NovaScreen (NVS) G Protein-Coupled Receptor Assay for human Adrenergic, Alpha 2A Receptor (Adra2A) (AID 2283257). A digest of the protocol:
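Displacement of a specific radioligand from HT29 membrane protein was counted by filter scintillation after 1 h. Compounds were screened in duplicate at 25 uM, and actives were retested in concentration series. Fitting was positive-direction against DMSO.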

The target of assay [14] is human Serotonin, 5-Hydroxytryptamine Receptor 7 (5HT7), HTR7 (gene 3363) (UniProt P34969). Put plainly: NVS_GPCR_h5HT7: NovaScreen (NVS) G Protein-Coupled Receptor Assay for human Serotonin, 5-Hydroxytryptamine Receptor 7 (5HT7) (AID 2283255).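 Note: hits reduce specific radioligand binding relative to DMSO.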 A digest of the protocol: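 Filter-bound radioactivity counted after 1 h, with loss of specific radioligand binding fitted against DMSO. Membrane protein came from CHO cells expressing human 5HT7. Chemicals were tested first at 25 uM in duplicate, then in concentration series if active.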
Sequence of human Serotonin, 5-Hydroxytryptamine Receptor 7 (5HT7), HTR7 (gene 3363) (P34969 whole entry, looked up): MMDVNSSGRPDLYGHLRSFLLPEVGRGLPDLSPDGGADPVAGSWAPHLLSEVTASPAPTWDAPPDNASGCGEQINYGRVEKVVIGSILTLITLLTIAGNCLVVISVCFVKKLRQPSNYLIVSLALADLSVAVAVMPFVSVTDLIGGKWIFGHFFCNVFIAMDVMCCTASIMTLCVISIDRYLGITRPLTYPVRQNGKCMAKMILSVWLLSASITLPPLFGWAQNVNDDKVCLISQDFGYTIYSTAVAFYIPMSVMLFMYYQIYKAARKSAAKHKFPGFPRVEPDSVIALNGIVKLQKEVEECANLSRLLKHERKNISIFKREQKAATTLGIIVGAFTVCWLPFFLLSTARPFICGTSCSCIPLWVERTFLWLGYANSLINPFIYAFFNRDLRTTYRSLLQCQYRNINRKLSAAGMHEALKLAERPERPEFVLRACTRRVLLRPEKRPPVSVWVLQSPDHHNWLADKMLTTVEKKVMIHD

Assay [15] concerns the target Beta-2 adrenergic receptor (Homo sapiens) (UniProt P07550). Put plainly: NVS_GPCR_hAdrb2: NovaScreen (NVS) G Protein-Coupled Receptor Assay for human Adrenergic, Beta 2 Receptor (Adrb2) (AID 2283261). The essentials:
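Compounds screened in duplicate at 25 uM, then actives in concentration series. Human beta-2 receptor from CHO material, cell-free; radioligand displacement after 1 h measured by filtration and scintillation against DMSO baseline.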

Assay [16] has as its target human Serotonin, 5-Hydroxytryptamine Receptor 2A (5HT2A), HTR2A (gene 3356) (UniProt P28223). The assay can be described thus: NVS_GPCR_h5HT2A: NovaScreen (NVS) G Protein-Coupled Receptor Assay for human Serotonin, 5-Hydroxytryptamine Receptor 2A (5HT2A) (AID 2283249). A digest of the protocol: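 Radioligand displacement on human cortex tissue extract, counted by filtration and scintillation 1.5 h post-dosing. Initial single-concentration screen at 25 uM in duplicate, concentration series in follow-up; DMSO as baseline.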

Assay [17] has as its target human Adenosine A1 Receptor (AdoRA1), ADORA1 (gene 134) (UniProt P30542). Put plainly: NVS_GPCR_hAdoRA1: NovaScreen (NVS) G Protein-Coupled Receptor Assay for human Adenosine A1 Receptor (AdoRA1) (AID 2283254). The essentials: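 Membranes from human cortical tissue were incubated with radioligand and test chemical for 1 hour, then filtered and counted. Activity was taken as signal loss relative to DMSO, screened at 25 uM in duplicate before concentration-response follow-up.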

Results filed as inconclusive are left out. The source made the active and inactive calls. Rule for the calls: active = hit-call score of the fitted dose curve at least 0.9, where 1 is the maximum; inconclusive = response in the unintended direction; inactive = score below 0.9.

Sequence of human Serotonin, 5-Hydroxytryptamine Receptor 5A (5HT5A), HTR5A (gene 3361) (P47898 whole entry, looked up): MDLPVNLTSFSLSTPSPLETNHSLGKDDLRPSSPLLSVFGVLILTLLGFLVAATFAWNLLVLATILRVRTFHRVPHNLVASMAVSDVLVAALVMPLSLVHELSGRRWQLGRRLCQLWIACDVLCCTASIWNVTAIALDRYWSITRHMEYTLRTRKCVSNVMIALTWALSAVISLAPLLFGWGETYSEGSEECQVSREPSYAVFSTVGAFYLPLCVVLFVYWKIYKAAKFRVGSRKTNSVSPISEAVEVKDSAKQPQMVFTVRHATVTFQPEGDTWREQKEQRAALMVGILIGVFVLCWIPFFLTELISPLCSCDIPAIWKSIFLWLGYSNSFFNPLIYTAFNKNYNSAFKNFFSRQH
Sequence of human Adenosine A2a Receptor (AdoRA2a), ADORA2A (gene 135) (P29274 whole entry, looked up): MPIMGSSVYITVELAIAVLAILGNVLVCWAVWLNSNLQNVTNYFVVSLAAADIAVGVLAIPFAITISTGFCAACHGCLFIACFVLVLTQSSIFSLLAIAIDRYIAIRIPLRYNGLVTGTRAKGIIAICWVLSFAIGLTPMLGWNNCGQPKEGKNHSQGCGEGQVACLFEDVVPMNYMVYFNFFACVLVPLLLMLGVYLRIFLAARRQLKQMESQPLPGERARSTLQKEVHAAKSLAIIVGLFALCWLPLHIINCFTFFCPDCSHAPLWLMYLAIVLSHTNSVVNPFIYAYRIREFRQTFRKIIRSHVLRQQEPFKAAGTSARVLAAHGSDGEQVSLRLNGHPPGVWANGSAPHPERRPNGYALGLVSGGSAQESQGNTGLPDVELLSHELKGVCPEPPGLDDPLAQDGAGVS
Sequence of guinea pig Opioid, Kappa 1 Receptor (OpiateK), OPRK1 (gene 100135587) (P41144 whole entry, looked up): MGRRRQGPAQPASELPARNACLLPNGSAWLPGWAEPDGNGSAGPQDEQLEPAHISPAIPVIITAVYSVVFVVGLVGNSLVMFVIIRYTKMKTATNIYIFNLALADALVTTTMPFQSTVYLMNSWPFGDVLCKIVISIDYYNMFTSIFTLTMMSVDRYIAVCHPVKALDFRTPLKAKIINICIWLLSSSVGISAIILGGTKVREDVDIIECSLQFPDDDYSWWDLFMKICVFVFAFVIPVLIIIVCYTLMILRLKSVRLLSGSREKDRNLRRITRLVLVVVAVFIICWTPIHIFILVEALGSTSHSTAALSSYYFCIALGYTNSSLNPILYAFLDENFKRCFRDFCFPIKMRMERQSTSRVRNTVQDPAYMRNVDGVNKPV
Sequence of human Adenosine A1 Receptor (AdoRA1), ADORA1 (gene 134) (P30542 whole entry, looked up): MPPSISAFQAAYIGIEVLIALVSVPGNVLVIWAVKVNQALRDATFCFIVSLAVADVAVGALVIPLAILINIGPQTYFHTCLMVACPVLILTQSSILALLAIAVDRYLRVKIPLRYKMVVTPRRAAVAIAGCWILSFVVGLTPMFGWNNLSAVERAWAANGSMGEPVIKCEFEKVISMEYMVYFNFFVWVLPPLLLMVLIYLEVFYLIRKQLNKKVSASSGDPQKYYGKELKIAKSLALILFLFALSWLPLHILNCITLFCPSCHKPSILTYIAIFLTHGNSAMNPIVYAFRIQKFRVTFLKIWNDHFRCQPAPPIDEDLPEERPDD
Sequence of Beta-2 adrenergic receptor (Homo sapiens) (P07550 whole entry, looked up): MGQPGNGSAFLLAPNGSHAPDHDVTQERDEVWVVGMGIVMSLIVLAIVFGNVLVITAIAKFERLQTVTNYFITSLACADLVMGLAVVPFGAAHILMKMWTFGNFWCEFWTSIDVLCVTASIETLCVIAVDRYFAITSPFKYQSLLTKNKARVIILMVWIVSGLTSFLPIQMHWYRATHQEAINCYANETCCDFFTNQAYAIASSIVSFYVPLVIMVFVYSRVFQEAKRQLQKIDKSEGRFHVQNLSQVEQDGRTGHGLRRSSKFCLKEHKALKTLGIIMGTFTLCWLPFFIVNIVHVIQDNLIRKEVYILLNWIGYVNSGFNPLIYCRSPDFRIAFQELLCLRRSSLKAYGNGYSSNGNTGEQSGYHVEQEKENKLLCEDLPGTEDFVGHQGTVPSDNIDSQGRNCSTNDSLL
Sequence of human Adrenergic, Beta 1 Receptor (Adrb1), ADRB1 (gene 153) (P08588 whole entry, looked up): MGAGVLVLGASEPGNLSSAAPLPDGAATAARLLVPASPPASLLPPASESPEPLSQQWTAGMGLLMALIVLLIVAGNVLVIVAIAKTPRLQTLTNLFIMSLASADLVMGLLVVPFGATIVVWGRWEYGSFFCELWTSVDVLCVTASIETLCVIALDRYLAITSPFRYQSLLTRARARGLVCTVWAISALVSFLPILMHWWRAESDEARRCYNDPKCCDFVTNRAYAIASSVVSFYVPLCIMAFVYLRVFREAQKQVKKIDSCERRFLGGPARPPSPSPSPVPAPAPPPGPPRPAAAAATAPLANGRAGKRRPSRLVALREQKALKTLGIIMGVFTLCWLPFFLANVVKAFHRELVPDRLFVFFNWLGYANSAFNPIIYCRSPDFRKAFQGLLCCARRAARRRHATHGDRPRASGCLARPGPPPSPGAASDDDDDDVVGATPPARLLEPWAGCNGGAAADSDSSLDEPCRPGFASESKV
Sequence of sheep Cyclooxygenase-1 (Cox1), PTGS1 (gene 443551) (P05979 whole entry, looked up): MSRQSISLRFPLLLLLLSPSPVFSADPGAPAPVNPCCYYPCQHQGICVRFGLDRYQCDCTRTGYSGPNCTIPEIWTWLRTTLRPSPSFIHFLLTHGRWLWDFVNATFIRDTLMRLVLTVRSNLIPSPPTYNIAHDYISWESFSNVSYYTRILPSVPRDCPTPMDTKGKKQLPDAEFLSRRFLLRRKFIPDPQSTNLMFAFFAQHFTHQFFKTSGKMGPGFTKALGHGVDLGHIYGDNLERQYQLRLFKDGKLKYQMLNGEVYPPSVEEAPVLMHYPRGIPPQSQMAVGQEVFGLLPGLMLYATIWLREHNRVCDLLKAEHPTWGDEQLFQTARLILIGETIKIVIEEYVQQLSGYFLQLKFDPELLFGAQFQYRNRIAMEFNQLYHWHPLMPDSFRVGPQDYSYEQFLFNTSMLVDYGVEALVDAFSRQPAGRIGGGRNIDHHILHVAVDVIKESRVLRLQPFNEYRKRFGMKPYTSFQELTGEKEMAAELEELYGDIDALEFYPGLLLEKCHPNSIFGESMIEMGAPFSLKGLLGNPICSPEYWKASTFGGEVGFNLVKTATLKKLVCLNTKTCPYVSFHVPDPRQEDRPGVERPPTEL
Sequence of Adenosine receptor A1 (Bos taurus) (P28190 whole entry, looked up): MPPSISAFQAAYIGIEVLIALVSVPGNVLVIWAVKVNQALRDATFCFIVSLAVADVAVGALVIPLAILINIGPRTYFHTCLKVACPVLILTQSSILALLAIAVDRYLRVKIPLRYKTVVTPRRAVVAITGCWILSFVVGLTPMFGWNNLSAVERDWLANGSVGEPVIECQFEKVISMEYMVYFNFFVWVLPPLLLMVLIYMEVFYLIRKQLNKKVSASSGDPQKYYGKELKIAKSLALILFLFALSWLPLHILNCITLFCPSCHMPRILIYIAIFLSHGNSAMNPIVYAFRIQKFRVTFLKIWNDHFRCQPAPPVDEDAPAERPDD

Consider `COCC(C)N(C(=O)CCl)c1c(C)csc1C` (configuration not stated), for which, in [1], the compound was classed as inactive. Besides, the AC50 – broadly, the midpoint of the concentration-response curve, whichever way the signal moves – in assay [2] is 15.5 µM (active).
Regarding `CNC(=O)N(C)c1nnc(C(C)(C)C)s1`, the call in assay [1] was inactive.
Take `COP(=S)(OC)SCn1nnc2ccccc2c1=O`: the AC50 is 8.1 µM (active) in assay [3] and 2.4 µM (active) in assay [4]. Moreover, the compound was called inactive in assay [5] and in assay [6].
With `CCC(C)n1c(=O)[nH]c(C)c(Br)c1=O` (configuration not stated), the outcome in assay [3] and in assay [4] was inactive.
For `CCOP(=S)(OCC)Oc1nc(Cl)n(C(C)C)n1`, in [7], the compound was called inactive.
As for `N#Cc1c[nH]cc1-c1cccc2c1OC(F)(F)O2`, the compound was classed as inactive in [7] and in assay [8].
As to `CC(C)=CC1C(C(=O)OCc2coc(Cc3ccccc3)c2)C1(C)C` (configuration not stated), the AC50 is 6.5 µM (active) in assay [9], 25 µM (active) in [10], 25 µM (active) in assay [11] and 25 µM (active) in assay [12].
For the compound `CCCN(CC)CC1COC2(CCC(C(C)(C)C)CC2)O1` (configuration not stated), in [5], the compound was called inactive. For the same compound, the values for the AC50 in [2] and in [13] were 14.3 µM (active) and 3.99 µM (active), respectively.
On to `CC(C)N1C(=O)N(c2ccccc2)CSC1=NC(C)(C)C`, for which the result in assay [10] and in assay [8] was inactive.
For the compound `Cc1cc(C)nc(Nc2ccccc2)n1`, the AC50 in assay [6] is 10.9 µM (active).
Regarding `Nc1c(Cl)c(F)nc(OCC(=O)O)c1Cl`, in assay [12], the compound was classed as inactive.
With `CCCCC(O)(Cn1cncn1)c1ccc(Cl)cc1Cl` (configuration not stated), the call in assay [10] and in [8] was inactive. The results for the AC50 in assay [2] and in assay [14] were 17.8 µM (active) and 16.6 µM (active), respectively.
For `CCOc1nc(F)cc2nc(S(=O)(=O)Nc3c(Cl)cccc3Cl)nn12`, the compound was classed as inactive in assay [5].
Take `Nc1c(Cl)c(Cl)nc(C(=O)O)c1Cl`: the compound was classed as inactive in [15].
Turning to `COC(=O)N(C(=O)N1CO[C@@]2(C(=O)OC)Cc3cc(Cl)ccc3C2=N1)c1ccc(OC(F)(F)F)cc1`, the call in assay [14] was inactive.
As to `Cn1c(-c2ccccc2)cc(-c2ccccc2)[n+]1C`, the AC50 in assay [5] was 6.52 µM (active); in assay [2] it was 12 µM (active); in [14] it was 14.8 µM (active); in [13] it was 1.32 µM (active); in assay [12] it was 3.74 µM (active).
Take `OC(c1ccc(Cl)cc1)(c1ccc(Cl)cc1)C(Cl)(Cl)Cl`: the result in [10] and in assay [14] was inactive.
On to `CC1(C)CON(Cc2ccccc2Cl)C1=O`, for which the compound was classed as inactive in [12].
Take `CC1(C)C(C=C(Cl)Cl)C1C(=O)OC(C#N)c1cccc(Oc2ccccc2)c1` (configuration not stated): the result in assay [10] was inactive. Moreover, in assay [14], the AC50 was 6.91 µM (active).
Regarding `COP(=O)(OC)O/C(C)=C/C(=O)N(C)C`, the compound was called inactive in [5].
For `CCOC(=O)C(C)OC(=O)c1cc(Oc2ccc(C(F)(F)F)cc2Cl)ccc1[N+](=O)[O-]` (configuration not stated), the AC50 is 6.67 µM (active) in assay [10] and 15.3 µM (active) in assay [14].
For the compound `C=C(C)CN(CC)c1c([N+](=O)[O-])cc(C(F)(F)F)cc1[N+](=O)[O-]`, in assay [9], the compound was called inactive.
Turning to `O=C1C2CC=CCC2C(=O)N1SC(Cl)(Cl)Cl` (configuration not stated), the result in assay [16], in assay [5] and in assay [10] was inactive. The AC50 in [14] is 4.95 µM (active).
In the case of `CO/N=C(/C1=NOCCO1)c1ccccc1Oc1ncnc(Oc2ccccc2Cl)c1F`, the compound was called inactive in [10], in assay [2] and in assay [17].
As to `CCN(CC)c1nc(C)cc(OP(=S)(OC)OC)n1`, the call in assay [9] was inactive.
In the case of `CCOc1cc(C(C)(C)C)ccc1C1COC(c2c(F)cccc2F)=N1` (configuration not stated), the compound was classed as inactive in assay [17].
As for `COC(=O)NS(=O)(=O)c1ccc(N)cc1`, the call in assay [15] was inactive.
On to `CC1(C)C(C(=O)OC(C#N)c2cccc(Oc3ccccc3)c2)C1(C)C` (configuration not stated), for which the AC50 in assay [10] and in [14] was 25 µM (active) throughout.
As to `CCN(CC)C(=O)C(C)Oc1cccc2ccccc12` (configuration not stated), the compound was classed as inactive in [9]. For the same compound, the AC50 in assay [2] is 25 µM (active).
As for `CN/C(=N\[N+](=O)[O-])NCc1cnc(Cl)s1`, in assay [10], the call was inactive.
For `Nc1cnn(-c2ccccc2)c(=O)c1Cl`, the AC50 in assay [17] is 8.18 µM (active); in assay [6] it was 32.6 µM (active).
Take `CC(C)Nc1nc(Cl)nc(NC(C)C)n1`: the AC50 in assay [11] was 6.34 µM (active).
